The values that follow come from PubChem BioAssay AID1775 (NMMLSC, 2009).

Each structure is given as a SMILES string. Values joined by “and” are separate entries in the source; they are usually repeats but may differ in a detail not shown here. Equal entries are not always repeated. The whole screen tested about 220,000 compounds, of which about 820 (0.37%) were called active. What follows is part of a selection rich in actives, with near analogues and random picks from the rest. Unmarked numbers belong to inactive results. No stated cut-off is given here; in the data, active means fluorescence above about 47; inactive means the rest.

A short description of this assay: green autofluorescence of compounds with avidin beads – biophysical, 488/530 nm, flow cytometry, artefact control, profiling panel (AID 1775). Particulars: compound fluorescence 488/530 nm, at 10 µM, active compounds read high.
Take `COc1cc(/C=C/C(=O)OCC(=O)N2CCOCC2)ccc1OCC#N`: the fluorescence (KMESF) was 10.
`Cc1cc(Cl)ccc1NC(=S)N1CCC(C(N)=O)(N2CCCCC2)CC1`: the fluorescence (KMESF) is 10.
For the compound `Cc1ccc(S(=O)(=O)N(C)CC(=O)NC2CCCC2)cc1`, the fluorescence (KMESF) is 10.
With `O=C(N/N=C/c1cccc2cccnc12)[C@H]1C[C@@H]1c1ccccc1`, the fluorescence (KMESF) is 4.
To `CC(C)Cn1c(CN(Cc2ccccc2)Cc2ccccc2)nc2c1c(=O)n(C)c(=O)n2C` belongs 8; to `O=C(Nc1ccc(-n2ccnc2P(=O)(O)c2ccccc2)cc1)c1ccccc1Br`, 81 (active); to `CCCc1nc(SCC(=O)Nc2ccc(S(=O)(=O)N(C)C)cc2)c2ccccc2n1`, 1.
To `CCNC(=O)COc1cc(C)c(Br)c(C)c1` belongs 9; to `COc1ccc(CCN2C(=O)N(c3ccc(OC)cc3)C(=O)C2CC(=O)Nc2ccc(OC)cc2)cc1` (stereo not drawn), 6.
In the case of `Cn1c(SCc2c(F)cccc2Cl)nnc1-c1cnccn1`, the fluorescence (KMESF) was 1.
As for `Cc1ccc(C(=O)COC(=O)CCN2C(=O)C3C4CC(C(Br)C4Br)C3C2=O)cc1` (stereo not drawn), the fluorescence (KMESF) was 14.
Regarding `Cc1ccccc1N(C(=O)Cc1cccs1)C(C(=O)NC1CCCCC1)c1cn(C)nc1C` (stereo not drawn), the fluorescence (KMESF) was 12.
On to `CC(C)(C)NC(=O)NCc1ccco1`, for which the fluorescence (KMESF) was 6.
Consider `CCC(C)(C)n1nnnc1C(c1cccs1)N1CCN(Cc2ccccc2)CC1` (stereo not drawn), for which the fluorescence (KMESF) was 5.
Regarding `O=C(CC12CC3CC(CC(C3)C1)C2)NCc1ccco1`, the fluorescence (KMESF) is 11.
The same measure for `CCOC(=O)/C=C/CN(C(=O)OC(C)(C)C)S(=O)(=O)N1CC=CC1`: 9; for `Cc1cccc(N2CCN(Cc3c(C)n(C)n(-c4ccccc4)c3=O)CC2)c1C`: 16.
To `CC(C)Cn1cnc2c1c(=O)n(CC(O)c1ccccc1)c(=O)n2CC(C)C` (stereo not drawn) belongs 67 (active).
To `Cc1cs/c(=N\N=C\c2ccc(O)cc2)n1Cc1ccco1` belongs 7.
Take `O=C(O)CCC(=O)N(Cc1cccs1)Cc1cccs1`: the fluorescence (KMESF) was 74 (active).
On to `COc1ccc(CCN2C(=O)CC(N3CCC(C(N)=O)CC3)C2=O)cc1OC` (stereo not drawn), for which the fluorescence (KMESF) was 5.
To `Cc1nnc(OCC(=O)NCCC2=CCCCC2)c2ccccc12` belongs 20; to `CC(=O)NCC(=O)N1CCCC(C(=O)c2ccc3c4c(cccc24)CC3)C1` (stereo not drawn), 80 (active); to `O=C(NC(=S)Nc1ccc(S(=O)(=O)N2CCOCC2)cc1)c1ccccc1[N+](=O)[O-]`, 10.
The same measure for `CCN(CC)C(=O)CC(c1ccc2c(c1)OCO2)c1c(OC)cc(OC)c2c(-c3ccccc3)cc(=O)oc12` (stereo not drawn): 8; for `O=C(c1ccc(F)cc1)N1CCC(n2nnc3ccccc32)CC1`: 34.
For `Oc1[nH]c2ccc(Br)cc2c1N=Nc1nn[nH]n1`, the fluorescence (KMESF) is 4.
Regarding `CC(=O)NCC(=O)N(Cc1ccco1)C1(C(=O)NC2CCCC2)CCCCC1`, the fluorescence (KMESF) is 6.
For the compound `O=C(COC(=O)C12CC3CC(CC(C3)C1)C2)NCc1ccco1`, the fluorescence (KMESF) was 56 (active).
Regarding `CCOC(=O)C(C)Sc1nnc(CSc2nc3nc(C)cc(C)n3n2)o1` (stereo not drawn), the fluorescence (KMESF) was 15.
Consider `O=C(CCCCn1c(=O)[nH]c2ccccc2c1=O)NCc1ccc2c(c1)OCO2`, for which the fluorescence (KMESF) was 81 (active).
To `O=C(COc1ccc(Cl)cc1)N1CCN(c2cccc(C(F)(F)F)c2)CC1` belongs 20.
The same measure for `CC(NC(=O)COC(=O)c1cc(=O)[nH]c2ccccc12)c1ccccc1` (stereo not drawn): 7; for `O=C(Nc1ccccc1Cl)c1ccccc1S(=O)(=O)c1ccccc1[N+](=O)[O-]`: 11.
The same measure for `CSc1ccccc1NC(=O)Cc1ccc(Br)cc1`: 12.
On to `CCOC(=O)N1CCN(c2cc(C)c([N+](=O)[O-])cc2F)CC1`, for which the fluorescence (KMESF) was 7.
The same measure for `CCOC(=O)c1cc2c(=O)[nH]c(C(Cl)(Cl)Cl)nc2o1`: 5; for `O=C(CCc1ccccc1)NCCc1cccs1`: 6; for `CC(=O)Nc1cccc(Oc2cc(C#N)c(C#N)cc2N2CCOCC2)c1`: 7.
For `COc1ccc2c(c1)cc1n2CCN=C1NN`, the fluorescence (KMESF) is 7.
With `Clc1ccc(C2CC(c3cccs3)n3ncnc3N2)cc1Cl` (stereo not drawn), the fluorescence (KMESF) is 7.
The same measure for `Cc1cc(NC(=O)CSc2nccn2-c2ccc([N+](=O)[O-])cc2)no1`: 25; for `NC(=O)N/N=C\c1cccs1`: 12; for `O=C(NCc1csc(-c2cccs2)n1)C1CC1`: 2.
For `CCNC(=O)CCc1nc(-c2ccc(C)cc2)no1`, the fluorescence (KMESF) is 4.
With `O=C(CN1CCN(c2ccc(Cl)cc2)CC1)N1CCCC1`, the fluorescence (KMESF) is 13.
In the case of `CCOC(=O)c1sc(NC(=O)CSc2n[nH]c(CC)n2)nc1C`, the fluorescence (KMESF) is 15.
To `COc1ccc(CCNC(=O)C2CC3Cn4c(nc5cc(C)c(C)cc54)C3N2C)cc1` (stereo not drawn) belongs 8; to `O=C(Nc1cccc(-c2nc3ccccc3[nH]2)c1)c1ccc(C(=O)Nc2cccc(-c3nc4ccccc4[nH]3)c2)cc1`, 151 (active); to `COC(=O)CSc1ccc2nnc(CCNS(=O)(=O)c3ccc(C)cc3)n2n1`, 4.
The same measure for `Cc1ccccc1CN1CCN(C(=O)c2cccc(F)c2)CC1`: 4; for `COc1cc2c(cc1OC)C(c1ccncc1)CC(=O)N2` (stereo not drawn): 47 (active); for `Cc1ccc(CCCOC(=O)C[N+]2(C)CCCC2)cc1`: 6.
The same measure for `CCOc1ccc(Br)cc1CSC(=N)N`: 8; for `CCCCc1nc2c(=O)[nH]c3ccccc3c2o1`: 26.
In the case of `CCOC(=O)c1oc2c(CN3CCN(C)CC3)c(O)ccc2c(=O)c1-c1ccc(Br)cc1`, the fluorescence (KMESF) was 189 (active).
For `O=C1CS(=O)CN1c1ccc(Oc2ccccc2)cc1` (stereo not drawn), the fluorescence (KMESF) was 9.
The same measure for `CC(C)=CC(=O)Nc1nnc(-c2ccc(F)cc2)s1`: 71 (active); for `CC(C)COC(=O)n1c(=O)oc2ccc(S(=O)(=O)N3CCCCC3)cc21`: 7; for `COc1cccc(C(=O)Nc2ccc(N3CCCC3)cc2)c1`: 9.
With `Cc1nc(-c2ccc(Cl)cc2)sc1C1(C)CC(c2ccccc2F)=NO1` (stereo not drawn), the fluorescence (KMESF) is 7.
The same measure for `Cc1nnc(Nc2ccccc2F)s1`: 5.
As to `N=C(N)SCc1cccc2ccccc12`, the fluorescence (KMESF) was 68 (active).
To `O=C1CC(Cc2ccc(Cl)cc2)C(=O)N1c1cc(Cl)ccn1` (stereo not drawn) belongs 3; to `COc1ccc(CCNC(=O)CN(c2ccccc2)S(C)(=O)=O)cc1`, 9; to `O=C(O)Cc1csc(-c2cccc(Oc3ccccc3)c2)n1`, 6 and 3.
On to `CCc1cccc(C)c1N(C(=O)Cn1c(CO)nc2ccccc21)C(C)COC` (stereo not drawn), for which the fluorescence (KMESF) was 5.
As for `Cc1c(CN2CCC(C)CC2)c(=O)n(-c2ccccc2)n1C`, the fluorescence (KMESF) was 9.
Turning to `Cc1ccc(S(=O)(=O)CC(=O)Nc2c(C)n(C)n(-c3ccccc3)c2=O)cc1`, the fluorescence (KMESF) is 12.
Regarding `COC(=O)c1c(NC(=O)CN(c2ccc(C)c(C)c2)S(C)(=O)=O)sc2c1CCCC2`, the fluorescence (KMESF) was 7.
For the compound `Nc1c(-c2ccc(F)cc2)cnn1C1CCS(=O)(=O)C1` (stereo not drawn), the fluorescence (KMESF) was 7.
In the case of `COc1ccc(Br)cc1C(=O)Nc1cccc(C)c1C`, the fluorescence (KMESF) is 8.
Turning to `Cc1cc(C)nc(NC(=O)/C=C/c2ccc(Cl)cc2)n1`, the fluorescence (KMESF) is 6.
With `Fc1cccc(CSc2nnc3ccc(-c4ccncc4)nn23)c1`, the fluorescence (KMESF) is 6.
To `COc1ccc(NC(=O)C2C3C=CC(C3)C2C(=O)NCc2ccccn2)c(OC)c1` (stereo not drawn) belongs 27; to `Nc1c(-c2ccc(F)cc2)cnc2ncnn12`, 76 (active); to `COc1cccc(C(=O)N2CCCC(CCC(=O)NCc3ccc(F)c(F)c3)C2)c1` (stereo not drawn), 8.
Take `COc1cccc(-c2ccc(SCC(=O)N3CCN(c4ccccc4)CC3)nn2)c1`: the fluorescence (KMESF) is 8.
For the compound `Cc1ccc2c(C)c(C(=O)N3CCC(N4CCC(C(=O)NC5CC5)CC4)CC3)oc2c1`, the fluorescence (KMESF) was 8.
Regarding `CS/C(=C\[N+](=O)[O-])Nc1ccc(C)cc1`, the fluorescence (KMESF) is 12.
To `COc1ccccc1NC(=O)CCCc1c[nH]c2ccccc12` belongs 257 (active); to `O=C(NCc1cccs1)c1ccc(Br)o1`, 12; to `O=C(c1ccco1)N1CCN(c2cccc(Cl)c2)CC1`, 13.
Take `C=CC1C(OC2OC(CO)C(O)C(O)C2O)OC=C(C(=O)OC)C1CC1CC(=O)CC(CC(=O)CCc2ccc(O)cc2)O1` (stereo not drawn): the fluorescence (KMESF) is 8.
For the compound `CN(C)c1ccc(/C=C/C(=O)c2ccc(C(C)(C)C)cc2)cc1[N+](=O)[O-]`, the fluorescence (KMESF) is 57 (active).
The same measure for `CC1Cc2ccccc2N1S(=O)(=O)c1ccc(Cl)nc1` (stereo not drawn): 4; for `O=C(CCCCCn1c(=O)[nH]c2ccccc2c1=O)NCCc1c[nH]c2ccccc12`: 14.
For the compound `Cc1c(CN2CCCC(C(=O)c3cccc(Cl)c3)C2)c(=O)n(-c2ccccc2)n1C` (stereo not drawn), the fluorescence (KMESF) is 67 (active).
As for `Cc1ccc(S(=O)(=O)N2CCOCC2)cc1C(=O)NC(=S)N(Cc1ccccc1)C(C)C`, the fluorescence (KMESF) is 4.
With `CC(=O)Nc1ccc(NC(=O)COc2ccccc2C(=O)Nc2cccc(Cl)c2Cl)cc1`, the fluorescence (KMESF) is 14.
On to `CC(CNC(=O)c1ccc(Br)o1)NC(=O)c1ccc(Br)o1` (stereo not drawn), for which the fluorescence (KMESF) is 48 (active).
Regarding `COC/C=C/C1=CC2=CC(=O)C(C)(OC(=O)CCC(=O)OC)C(=O)C2=CO1` (stereo not drawn), the fluorescence (KMESF) was 10.
The same measure for `CC(C)OCCCNc1nc2c(c(=O)n(Cc3ccccc3F)c(=O)n2C)n1C`: 16; for `O=C(CN1C(=O)NC2(CCCCCC2)C1=O)NC1CC1`: 14; for `CC(C)CCNC(=O)CN(C(=O)Cn1nnc(-c2ccc(F)cc2)n1)C1CCCC1`: 14.
As for `O=C(CCC(=O)N1CCCC1)Nc1ccc([N+](=O)[O-])cc1`, the fluorescence (KMESF) was 9.
In the case of `Cn1c(SCC(=O)N2CCCc3ccccc32)nc2ccccc2c1=O`, the fluorescence (KMESF) is 4.
The same measure for `COCCCn1c(-c2cccs2)nc2nc3ccccc3nc21`: 6.
